Test system: PRKCE
Conditions: concentration: 1 μM,replicates: in singlicate; n = 1
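Note: KINOMEscan kinase panel screen.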

SMILES	%Inh
CNC(=O)c1ccccc1Sc1ccc2c(/C=C/c3ccccn3)n[nH]c2c1	58%
O=C(NCCNc1ccnc(NCc2ccc(F)cc2)n1)c1cc2ccccc2s1 [GSK1379944]	86%
CN(C)CCOc1ccc(-c2cc(-c3c[nH]nc3-c3ccccn3)ccn2)cc1 [GW835314]	11%
Cc1cc(C(=O)Nc2ccc(Oc3ccc4nc(NC(=O)C5CC5)cn4n3)cc2)nn1-c1ccccc1	0%
Cc1ccc(-n2nc(C(C)(C)C)cc2NC(=O)Nc2ccc(OCCN3CCOCC3)c3ccccc23)cc1 [GW839464]	15%
CCN(CC)CCCCNc1ncc2cc(-c3c(Cl)cccc3Cl)c(NC(=O)NC(C)(C)C)nc2n1	74%
CCN(CC)CCOc1ccc(Nc2ncc3cc(-c4c(Cl)cccc4Cl)c(=O)n(C)c3n2)cc1 [SB-601273]	22%
Cc1cc2cn[nH]c2cc1-c1cccc2c(N)c(C(N)=O)nnc12	4%
CC(C)Nc1cc(-c2ccc3c(N)n[nH]c3c2)nc(N)n1 [GSK2221681]	0%
C[C@@H](Oc1cc(-c2cnn(C3CCNCC3)c2)cnc1N)c1c(Cl)ccc(F)c1Cl	2%
Cl.Cl.Nc1nc(-c2ccc3c(N)n[nH]c3c2)cc(N2CCCC(NC(=O)c3ccccc3)C2)n1 (stereo not drawn) [GSK2286775]	10%
CC(C)N1C(=O)Cc2cc(Nc3ncc(C(F)(F)F)c(NCc4cccc(S(C)(=O)=O)c4)n3)ccc21	0%
Cl.Cl.NC[C@H](Cc1ccc(C(F)(F)F)cc1)NC(=O)c1cc(Br)c(-c2ccnc3[nH]ccc23)s1 [GSK1487252]	97.5%
C[C@@H]1CCN(C(=O)CC#N)C[C@@H]1N(C)c1ncnc2[nH]ccc12	45%
CN(C)CC(O)COc1ccc(Nc2nccc(-c3cnn4nc(N5CCOCC5)ccc34)n2)cc1 (stereo not drawn) [GW767488]	0%
Cc1occc1-c1nc(N)c(OC[C@@H](N)Cc2c[nH]c3ccccc23)cc1-c1cc2c(C)n[nH]c2cn1 [GSK1660450]	99.6%
Cc1ccc2c(-c3ccncc3)c(-c3ccc(F)cc3)nn2c1.Cl [GW461484]	8%
C[C@H]1Oc2cc(cnc2N)-c2c(nn(C)c2C#N)CN(C)C(=O)c2ccc(F)cc21	0%
NC(=O)c1cc(-c2ccccc2)cc2c(C3CCNCC3)c[nH]c12 [GSK301362]	46%
C=CC(=O)Nc1cc2c(Nc3ccc(F)c(Cl)c3)ncnc2cc1OCCCN1CCOCC1 [GW781483]	30%
CCn1c(-c2nonc2N)nc2c(C#CC(C)(C)O)nc(OCCN)cc21.Cl.Cl [GSK902056]	97.9%
Cc1n[nH]c2ccc(-c3cc(OC[C@@H](N)Cc4ccccc4)cnc3-c3ccoc3)cc12.O=C(O)C(F)(F)F.O=C(O)C(F)(F)F [GSK507358]	95.5%
Cl.Cl.NC[C@H](CC1CCCCC1)NC(=O)c1cc(Br)c(-c2ccnc3[nH]ccc23)s1 [GSK1581427]	96.6%
COc1ccc(C[C@@H](CN)NC(=O)c2cc(Br)c(-c3ccnc4[nH]ccc34)s2)cc1.Cl.Cl [GSK1389063]	98.2%
Cl.Oc1cc(-c2nc(-c3ccccc3)[nH]c2-c2ccncc2)ccc1Cl [SB-386023]	13%
Nc1nc(Nc2ccccc2)cc(-c2ccc3c(N)n[nH]c3c2)n1 [GSK2225749]	0%
O=C(NCCCN1CCOC1=O)c1cnc(NCc2cc(Cl)ccc2Cl)nc1NC1CCCC1	14%

From paper PMC5540273 (PLoS ONE, 2017)
